“And” between values parts separate entries of the source, which are not always exact repeats. Equal entries are not always repeated. In all, about 360,000 compounds went through this assay and about 1,200 (0.33%) were called active. The full list was thinned out, with actives kept by preference. Unmarked numbers belong to inactive results.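 How the source made its calls: active means activation above the run's mean compound activation plus 3 SD (cut at about 16% in these data); inactive means the rest.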

These results are taken from PubChem BioAssay AID588814 (The Scripps Research Institute Molecular Screening Center, 2011).

The target in this assay is Muscarinic acetylcholine receptor M1 (Homo sapiens) (UniProt P11229). The assay can be described thus: CHRM1 activation via calcium signal – Fluo-8 calcium fluorescence, CHO-K1 cells, HTS, primary screen (AID 588814).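 Further: peak over basal fluorescence ratio within a 140 s kinetic read after compound addition.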 The conditions noted are these: CHO-K1 hM1, Fluo-8 calcium fluorescence, agonist mode; at 3 µM; stronger effect = higher value; 0% DMSO, 100% acetylcholine EC100.
Chain of Muscarinic acetylcholine receptor M1 (Homo sapiens) (P11229 whole entry, looked up): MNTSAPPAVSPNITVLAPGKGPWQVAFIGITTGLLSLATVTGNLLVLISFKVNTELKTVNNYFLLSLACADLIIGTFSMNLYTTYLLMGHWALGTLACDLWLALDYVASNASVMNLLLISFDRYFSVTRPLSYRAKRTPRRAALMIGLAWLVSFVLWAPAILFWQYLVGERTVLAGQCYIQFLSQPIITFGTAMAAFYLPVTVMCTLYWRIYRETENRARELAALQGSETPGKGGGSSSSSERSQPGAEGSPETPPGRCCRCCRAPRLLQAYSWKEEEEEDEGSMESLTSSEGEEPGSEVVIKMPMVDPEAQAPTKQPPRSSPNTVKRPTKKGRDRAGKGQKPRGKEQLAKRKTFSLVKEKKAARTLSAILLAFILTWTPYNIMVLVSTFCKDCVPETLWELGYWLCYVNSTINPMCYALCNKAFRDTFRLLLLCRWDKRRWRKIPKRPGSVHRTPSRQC
With `N#CC1(NC(=O)COC(=O)CCN=C2NS(=O)(=O)c3ccccc32)CCCCC1`, the activation was -0.14%.

Turning to `NC(=O)c1ccc(NC(=O)COC(=O)c2c3c(nc4ccccc24)/C(=C\c2ccc4c(c2)OCO4)CCC3)cc1`, the activation was 38.3% (active).

Regarding `COc1cc(OC)cc(C(=O)NC(C(=O)N2CCC2)C(C)C)c1` (stereo unspecified), the activation was -2.4%.

On to `Cc1ccc(-n2nc(C)c(/C=N/NC(=O)c3cccs3)c2Cl)cc1`, for which the activation is 16.7% (active).

Take `CC(=O)Oc1ccc(Cn2c(C)c(C(=O)NCc3ccc(C#N)cc3)sc2=O)cc1`: the activation was 33% (active).

`CCOCc1nnc(NC(=O)CCC2CCCCC2)s1`: the activation was -1.9%.

For `O=C(N/N=C1\CCSC1)c1cc(Cl)ccc1O`, the activation was -0.13%.

Take `Cc1cc(Br)cn2c(Cc3ccsc3)c(-c3ccc(C#N)cc3)nc12`: the activation was -1.39%.

For the molecule `O=C1NCCn2nc3ccccc3c21`, the activation is -2.22%.

Consider `Cc1ccc(NC(=O)CN2C(=O)NC(C)(c3ccc(Cl)cc3)C2=O)c(Br)c1` (stereo unspecified), for which the activation is 17.6% (active).

For `CCOc1ccccc1NC(=S)NC(=O)CCc1ccccc1`, the activation was -3.2%.

Regarding `CCc1ccc(-c2cc3c(=O)n(CC(=O)NCCCN4CCN(Cc5ccccc5)CC4)nc(C)n3n2)cc1`, the activation is 0.73%.

For the molecule `CCc1nc2c(OCCC3CCCCC3)cccn2c1N(C)C(=O)c1ccco1`, the activation is -9.74%.

Consider `Cc1ccc(C2(C)NC(=O)N(CC(=O)Nc3ccccc3C(=O)N3CCCCC3)C2=O)cc1` (stereo unspecified), for which the activation was 0.58%.

With `FC(F)Oc1ccccc1C1CC(c2ccc(Br)s2)Nc2ncnn21` (stereo unspecified), the activation is 0.72%.

On to `O=C(NNC(=S)NCc1ccccc1)c1ccc(OC(F)F)cc1`, for which the activation was -4.38%.

`CCOC(=O)c1nnn2c3ccccc3c(=O)n(C)c12`: the activation was -1.59%.

As for `CCN(CC)c1ccc(/C=N/NC(=O)CNC(=O)c2cccs2)cc1`, the activation is -4.5%.

As to `Cc1cc(=O)oc2c3c(cc(OCC(=O)NCC(O)c4ccccc4)c12)OC(C)(C)CC3` (stereo unspecified), the activation is 0.12%.

As for `CN1C(=O)c2cccc3c(N)ccc(c23)C1=O`, the activation is 118% (active).

For the molecule `Cc1ccc(-n2nc3c(c2NC(=O)CCC2CCCCC2)CS(=O)C3)cc1` (stereo unspecified), the activation was -1.89%.

Take `Cn1cc(C2OC(=O)c3ccccc32)c2ccccc21` (stereo unspecified): the activation was 0.52%.

Consider `COc1ccc(Cl)cc1NC(=O)CN(C)C(=O)CCCc1c[nH]c2ccccc12`, for which the activation is -1.46%.

`Cc1ccc(Cn2c(C)c(C(=O)NCc3ccccc3C(F)(F)F)sc2=O)cc1`: the activation is -6.02%.

Consider `CC(Oc1ccccc1)C(=O)Nc1oc(-c2ccco2)c(-c2ccco2)c1C#N` (stereo unspecified), for which the activation was -4.2%.

`C[C@H]1CN([C@@H](C)CO)C(=O)c2cc(C3=CCCCC3)cnc2O[C@@H]1CN(C)C(=O)Cc1ccccc1`: the activation was -6.56%.

In the case of `CCOc1ccc(S(=O)(=O)Nc2ccc(C(=O)NCCCN3CCCC3=O)cc2)cc1`, the activation was -1.87%.

In the case of `COc1ccc(C2(C)NC(=O)N(CC(=O)c3ccc4c(c3)OCO4)C2=O)cc1` (stereo unspecified), the activation was 10.2%.

`COC(=O)c1ccc(CN2CCCC(C(=O)Nc3cccc(-n4cnnn4)c3)C2)cc1` (stereo unspecified): the activation was 37.4% (active).

As for `CC1(C(=O)NS(=O)(=O)c2cccc(F)c2)CCN1C(=O)Cc1ccc(Cl)cc1Cl` (stereo unspecified), the activation was -1.39%.

In the case of `COc1cc(NC(=O)CN2C(=O)NC(C)(c3ccc(OC(F)F)cc3)C2=O)cc(OC)c1OC` (stereo unspecified), the activation is 5.37%.

Consider `COc1ccc(N2C(=O)CCC(C(=O)Nc3ccccn3)C2c2ccc(OC)c(OC)c2)cc1` (stereo unspecified), for which the activation is 5.33%.

For `CCOc1ccc(Cn2nnc(C(=O)Nc3ccc(OC)cc3OC)c2N)cc1`, the activation was 17.4% (active).

On to `Cc1ccc(-c2nnc(C)c(N3CC(C)OC(C)C3)n2)cc1` (stereo unspecified), for which the activation is -3.38%.

Take `CN1C=CC=C/C1=C1\SC(=S)N(Cc2ccccc2)C1=O`: the activation is -13.4%.

Take `CCN(CC)C(=O)C1=C(C)N(Cc2ccc(OC)cc2)C(=O)C(CC(=O)NCCCCc2ccccc2)C1` (stereo unspecified): the activation is 23.1% (active).

Turning to `COc1ccc(CN2C(=O)C(CC(=O)NCCCCc3ccccc3)CC(C(=O)N3CCOCC3)=C2C)cc1` (stereo unspecified), the activation is 3.01%.

For `O=C(Nc1ccc(F)cc1)C1CCCN(S(=O)(=O)c2ccc(-n3cnnn3)cc2)C1` (stereo unspecified), the activation is -3.35%.

In the case of `CCc1ccc2oc(-c3ccc(N)cc3)nc2c1`, the activation was 6.55%.

With `CCOc1c(N2CCCCC2)c(=O)c1=O`, the activation was -7.26%.

For the molecule `CCc1nc2ccc(C(=O)N(C)CCN(C)C)cn2c1N(CC)CCOC`, the activation is -6.84%.

Turning to `COc1ccc(CNC(=O)c2nnn(CC(=O)Nc3cc(C)cc(C)c3)c2N)cc1`, the activation is -1.24%.

`Cn1nccc1NC(=O)CC(CC(=O)O)c1ccccc1` (stereo unspecified): the activation was 0.28%.

For `O=C1CCN(CCCc2ccccc2)CCN1CCO`, the activation was -5.68%.

Regarding `Cc1cc(NC(=O)CSc2nc3c(cc2C#N)CCCCC3)no1`, the activation is -4.15%.

`COc1cccc(C=CC(=O)C=CC=Cc2ccccc2)c1`: the activation is -0.1%.

For the molecule `Nc1c(C(=O)Nc2ccc3c(c2)OCCO3)nnn1Cc1ccccc1`, the activation is 1.21%.

Take `O=C(NC(c1ccc(-c2ccccc2)cc1)c1cnccn1)C1CCN(CCOc2ccc(Cl)cc2Cl)CC1` (stereo unspecified): the activation is -1.39%.

Turning to `c1ccc2c(c1)OCC(CNc1ncnc3nc[nH]c13)O2` (stereo unspecified), the activation is 134% (active).

Regarding `COC(=O)c1ccc(CSc2ccc3nnc(-c4ccccc4)n3n2)o1`, the activation is -7.9%.

For the molecule `CC(C)CNC(=O)C1CCCN(S(=O)(=O)c2ccc(-n3cnnn3)cc2)C1` (stereo unspecified), the activation is -2.97%.

For the molecule `N#C/C(=C\c1ccc(N2CCOCC2)o1)C(=O)N1CCOCC1`, the activation is 2.53%.

On to `CCN1CCc2nc(NC(=O)c3cc(F)c(F)cc3Cl)sc2C1`, for which the activation is -7.11%.

`Cc1nc([N+](=O)[O-])c(NCCCO)n1Cc1ccccc1`: the activation is -5.22%.

Consider `COc1ccc(CCNC(=O)/C(C#N)=C2\N=C(NC(=O)c3cccs3)c3ccccc32)cc1`, for which the activation is 0.74%.

With `Cc1ccc(C(C)C)c(OCc2nnc(SCC(=O)Nc3nccs3)n2C)c1`, the activation is -4.42%.

On to `Cc1ccccc1N/C(SCc1ccc(Cl)cc1)=C(/C#N)C(N)=O`, for which the activation is -7.61%.

On to `COc1ccc(C(=O)NNC(=S)NC(=O)c2ccccc2)cc1`, for which the activation is 34.3% (active).

For `CCC(=O)c1ccc(OCC(=O)OCC(=O)N2CCc3ccccc3C2)cc1`, the activation was -1.8%.

For `CSCc1cc(N(C)C)nc(SCc2ccc(Cl)cc2Cl)n1`, the activation was 1.65%.

For `CC(=O)NC(CC(=O)Nc1nc(-c2ccccc2)c(C(C)=O)s1)c1ccccc1` (stereo unspecified), the activation was -2.65%.

`CCOCCCN1C(=O)C2C(C(=O)Nc3ccc(OCC)cc3)C3C=CC2(O3)C1C(=O)NC1CCCCC1` (stereo unspecified): the activation was -6.34%.

`Cc1c2cnn(CC(=O)NCc3ccccn3)c(=O)c2c(C)n1Cc1ccc(Cl)cc1`: the activation was 26% (active).

In the case of `CCOc1ccc(CCNC(=O)COC(=O)c2c(OC)cccc2OC)cc1OCC`, the activation is 0.68%.

As for `Cc1cccc(NC(=O)c2ccc3c(=O)n(CC4CCCO4)c(=S)[nH]c3c2)c1` (stereo unspecified), the activation was -0.37%.

Take `C[C@]12CCC(=O)C=C1C=CC1C2CC[C@@]2(C)C1CC[C@@]21CCC(=O)O1` (stereo partly specified): the activation is -6.36%.

Take `Cc1ccc(S(=O)(=O)Oc2ccc(/C=N/NC(=O)c3c(Cl)cnn3C)cc2)cc1`: the activation is -4.49%.

As for `Cc1ccc(S(=O)(=O)N(CC(=O)Nc2cccnc2)c2ccc(Br)cc2)cc1`, the activation is -0.74%.

As for `CC1(c2ccc(Cl)cc2)NC(=O)N(CC(=O)c2ccc3c(c2)OCO3)C1=O` (stereo unspecified), the activation is 20.6% (active).

For `CC(C)COC(=O)c1ccc(NC(=O)C2C3C=CC(C3)C2C(=O)O)cc1` (stereo unspecified), the activation was -3%.

On to `COc1ccccc1N1CCN(C(=O)c2cn(-c3ccccc3)nc2-c2cccnc2)CC1`, for which the activation is 0.62%.

With `NS(=O)(=O)c1ccc(NC(=O)COC(=O)c2c3c(nc4ccccc24)/C(=C\c2ccc4c(c2)OCO4)CCC3)cc1`, the activation is 62.8% (active).

Consider `CC(=O)Nc1cc(-c2ccccc2F)cn2c(-c3cccc(C(F)(F)F)c3)cnc12`, for which the activation was -3.25%.

Turning to `Cc1ccc(-c2nn(-c3ccccc3)cc2C(=O)NC2CCC(O)CC2)cc1` (stereo unspecified), the activation was 0.01%.

For the molecule `C=CCNC(=S)N1CCc2[nH]c3ccccc3c2C1`, the activation was 2.34%.

On to `CC(C)(C)NS(=O)(=O)NC(=O)C1=C(N2CCCC2)COC1=O`, for which the activation is -5.28%.

As to `CCOC(=O)C1CCCN(CCSc2ccc(C)cc2)C1` (stereo unspecified), the activation is -6.73%.

In the case of `Cc1cccc(NC(=S)NCCc2ccc(Cl)cc2)c1C`, the activation was -5.48%.

Turning to `Cn1cccc1C(=O)NNC(=O)COc1ccc(Br)cc1`, the activation was -2.51%.

In the case of `O=C(Nc1ccc(Cl)cc1)N1CCc2[nH]c3ccccc3c2C1`, the activation was 21.6% (active).

Consider `O=C(NCCCN1CCCC1=O)C(=O)NCC1OCCN1S(=O)(=O)c1ccc(Br)cc1` (stereo unspecified), for which the activation was -4.08%.

With `CC1CC(C)(C)CC2(C1)NC(=O)N(CC(=O)Nc1nccs1)C2=O` (stereo unspecified), the activation was -1.16%.

On to `CC(C)CC(=O)NC(=S)NCc1ccccc1`, for which the activation is -7.45%.

Turning to `COc1cc(OC)cc(C(=O)N[C@H](C(=O)OCC(=O)NC(C)c2ccccc2)C(C)C)c1` (stereo partly specified), the activation was 18.7% (active).

As for `Cc1ccc(C(=O)NC2CCN(C(=O)Nc3ccccc3Cl)CC2)cc1`, the activation was -1.42%.

For the molecule `CC(Oc1ccc2ccccc2c1)C(=O)NNC(=S)NC(=O)c1ccco1` (stereo unspecified), the activation is 51.6% (active).

`Nc1nc(SCC(=O)NNc2c(Cl)cc(Cl)cc2Cl)n[nH]1`: the activation was -4.83%.

Consider `c1ccc(CCC2=NCCn3cccc32)cc1`, for which the activation is -1.99% and -6.48%.

On to `CCC(C(=O)Nc1ccc(C(C)C)cc1)c1ccccc1` (stereo unspecified), for which the activation was 29.4% (active).

In the case of `COc1ccc(C(=O)CN2C(=O)NC(C)(c3ccc(C)cc3)C2=O)cc1OC` (stereo unspecified), the activation was 16.2% (active).

Turning to `COc1ccc(CCNC2=C(Cl)C(=O)N(Cc3ccccc3)C2=O)cc1OC`, the activation is -3.94%.
